Reference: PubChem BioAssay (EPA / NIEHS)
Records with an inconclusive call do not appear. Active and inactive are the calls of the source. The calls were made as follows, unless noted: active = hit-call score of the fitted dose curve at least 0.9, where 1 is the maximum; inactive = score below 0.9.

Assays:
[1] = ATG_VDRE_CIS: Attagene CIS-FACTORIAL HepG2 Assay for human Vitamin D Receptor Element (VDRE) (AID 2282968); details: HepG2 VDRE cis-reporter transcription, actives raise or lower the signal
Method in brief: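 Reporter mRNA induction, quantified by capillary electrophoresis of fluorescently labelled RT-PCR products, was read 24 h after dosing HepG2 cells carrying transiently transfected cis-regulated reporter units; gain or loss relative to DMSO.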

[2] = biological target: Glucocorticoid receptor (Homo sapiens) (UniProt P04150); test: ATG_GR_TRANS: Attagene TRANS-FACTORIAL HepG2 Assay for human Glucocorticoid Receptor (GR) (AID 2282978; active = hit-call score of the fitted dose curve at least 0.9, where 1 is the maximum;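 also: activators score as hits since higher reporter transcript over DMSO is fitted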); details: HepG2 Attagene TRANS GR reporter, mRNA transcription
Method in brief: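 In this trans-factorial format, exogenous NR-GAL4 chimeric proteins in transfected HepG2 cells regulate GAL4-UAS reporter transcription. After 24 h treatment, reporter mRNA induction relative to DMSO is read by RT-PCR and capillary electrophoresis.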

[3] = biological target: Oxysterols receptor LXR-alpha (Homo sapiens) (UniProt Q13133); test: ATG_LXRa_TRANS: Attagene TRANS-FACTORIAL HepG2 Assay for human Liver X Receptor alpha (LXRa) (AID 2282980; active = hit-call score of the fitted dose curve at least 0.9, where 1 is the maximum); details: HepG2 Attagene TRANS reporter, LXRa transactivation
Method in brief: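 Read-out: reporter transcript levels by RT-PCR plus capillary electrophoresis, fluorescence intensity. Transiently transfected HepG2, exogenous NR-GAL4 chimera, GAL4-UAS reporters; 24 h compound exposure. Activity = increase over DMSO negative control.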

[4] = biological target: Retinoic acid receptor RXR-alpha (Homo sapiens) (UniProt P19793); test: ATG_RXRa_TRANS: Attagene TRANS-FACTORIAL HepG2 Assay for human Retinoid X Receptor alpha (RXRa) (AID 2283012; active = hit-call score of the fitted dose curve at least 0.9, where 1 is the maximum)
Method in brief: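 HepG2 cells transiently transfected with GAL4-UAS reporter units and chimeric RXRa-Gal4 protein, treated 24 h. Reporter mRNA measured by RT-PCR, fluorescent labelling, HpaI digestion and capillary electrophoresis. Induction fitted against DMSO.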

[5] = ATG_AP_1_CIS: Attagene CIS-FACTORIAL HepG2 Assay for human Activator Protein 1 (AP-1) (AID 2282931); details: HepG2 Attagene cis-factorial AP-1 reporter mRNA; actives raise or lower the signal
Method in brief: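 Endogenous transcription-factor activity in human HepG2 liver cells is read through a cis-promoter reporter transcript, sampled 24 h after dosing. Detection uses RT-PCR with capillary electrophoresis; values come from bidirectional fitting relative to DMSO.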

[6] = ATG_GAL4_TRANS: Attagene TRANS-FACTORIAL HepG2 Assay for GAL4 (Internal Marker) (AID 2282976; active = hit-call score of the fitted dose curve at least 0.9, where 1 is the maximum); details: HepG2 Attagene TRANS GAL4 internal marker reporter
Method in brief: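 RT-PCR/capillary electrophoresis readout of reporter mRNA. HepG2, transient MRTU transfection (GAL4-UAS reporters), 24 h compound exposure. Background-control endpoint, positive direction vs DMSO baseline.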

[7] = biological target: Bile acid receptor (Homo sapiens) (UniProt Q96RI1); test: ATG_FXR_TRANS: Attagene TRANS-FACTORIAL HepG2 Assay for Farnesoid X Receptor (FXR) (AID 2282979; active = hit-call score of the fitted dose curve at least 0.9, where 1 is the maximum;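 also: hits raise reporter mRNA above DMSO so AC50 marks FXR activation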); details: HepG2 Attagene TRANS FXR-GAL4 reporter transcription
Method in brief: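 Read-out: fluorescent reporter transcripts quantified by capillary electrophoresis after RT-PCR of total RNA. Source cells were HepG2 transiently carrying chimeric NR-GAL4 plus GAL4-UAS reporter units, dosed 24 h. Activity fitted upward relative to DMSO baseline.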

[8] = CCTE_Shafer_MEA_acute_spike_number: CCTE's Neural Acute Assay for Total Number of Spikes, Shafer Lab (AID 2284008);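 as to AC50: curve fitted for decrease in spike count so AC50 reflects inhibitors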
Method in brief: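 Rat cortical cultures, DIV 13/15, 37 C. 40 min baseline rec, cpd 0.03-40 uM, 40 min post-dose rec. Band-pass 300-5000 Hz, spike threshold 8x rms; % change in spike count per well, DMSO neg ctrl, loss-of-signal fit.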

[9] = CCTE_Shafer_MEA_acute_firing_rate_mean: CCTE's Neural Acute Assay for Mean Firing Rate, Shafer Lab (AID 2284009);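 also: analyzed for loss of signal so actives lower firing rate relative to DMSO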
Method in brief: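 Percent change in well-mean firing rate was derived from extracellular spikes detected at 8x rms noise (300-5000 Hz band-pass) before and after a 40-min compound exposure. Cultures were primary rat cortical neurons, tested at 0.03-40 uM.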

[10] = CCTE_Shafer_MEA_acute_burst_number: CCTE's Neural Acute Assay for Single-Electrode Bursts, Shafer Lab (AID 2284013)
Method in brief: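 Spontaneous network activity of primary rat cortical neurons was recorded extracellularly on microelectrode arrays at 37 C, with 40-min periods before and during exposure to 0.03-40 uM compound on DIV 13 or 15.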

[11] = CCTE_Shafer_MEA_acute_per_burst_spike_number_mean: CCTE's Neural Acute Assay for Average Number of Spikes Per Burst, Shafer Lab (AID 2284015);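 also: hits are decreases in mean spikes per burst versus baseline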
Method in brief: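 Primary rat cortical neurons on 48-well MEA plates, treated on DIV 13 or 15 at 0.03-40 uM. Spontaneous activity recorded 40 min before and 40 min after compound at 37 C; percent change in mean spikes per single-electrode burst per well, fitted in the loss direction versus DMSO.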

[12] = CCTE_Shafer_MEA_acute_interburst_interval_mean: CCTE's Neural Acute Assay for Mean Interburst Interval, Shafer Lab (AID 2284016);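 also: percent change of mean interburst interval versus each well's own pre-dose baseline; curves fitted for decrease in interburst interval relative to DMSO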
Method in brief: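 Primary rat cortical neurons on 16-electrode MEA wells were recorded 40 min at baseline on DIV 13 or 15, then 40 min after compound (0.03-40 uM), at 37 C. Value is percent change in mean interburst interval per well, DMSO as negative control.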

[13] = CCTE_Shafer_MEA_acute_burst_percentage_mean: CCTE's Neural Acute Assay for Percentage of Spikes in a Burst, Shafer Lab (AID 2284017);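 as to AC50: curve fitted for loss of signal so potency reflects decreased burst percentage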
Method in brief: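 Primary rat cortical neurons on 16-electrode MEA wells; 40 min baseline recorded at DIV 13 or 15, then 40 min after compound (0.03-40 uM) at 37 C. Well-mean fraction of spikes in single-electrode bursts; percent change from baseline, DMSO as negative control.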

[14] = CCTE_Shafer_MEA_acute_burst_percentage_std: CCTE's Neural Acute Assay for Standard Deviation of Burst Percentage, Shafer Lab (AID 2284018);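 also: fitted in the negative direction so actives lower burst percentage SD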
Method in brief: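 Value is percent change from baseline in the across-electrode SD of spikes-in-bursts percentage, wells with >/= 10 active electrodes. Acute 40-min exposure to 0.03-40 uM on DIV 13 or 15 rat cortical cultures, recorded at 37 C after 40-min baseline.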

[15] = CCTE_Shafer_MEA_acute_per_network_burst_spike_number_mean: CCTE's Neural Acute Assay for Average Number of Spikes in a Network Burst, Shafer Lab (AID 2284019);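 as to AC50: curve fitted for loss of signal so actives reduce spikes per network burst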
Method in brief: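 Read-out is mean spike count per network burst, taken as percent change between a 40-min pre-exposure and a 40-min post-exposure recording per well. Rat primary cortical neurons on MEAs at 37 C, DIV 13 or 15; compounds at 0.03-40 uM.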

[16] = CCTE_Shafer_MEA_acute_per_network_burst_spike_number_std: CCTE's Neural Acute Assay for Standard Deviation of Number of Spikes in a Network Burst, Shafer Lab (AID 2284020);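 also: fitted for decrease in spike-number SD versus DMSO so actives lower it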
Method in brief: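 Spontaneous network activity of primary rat cortical neurons is recorded extracellularly before and after a 40-min compound exposure (0.03-40 uM) at 37 C. The endpoint is the well's percent change in burst spike-number SD.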

[17] = CCTE_Shafer_MEA_acute_per_network_burst_electrodes_number_mean: CCTE's Neural Acute Assay for Mean Number of Electrodes in a Network Burst, Shafer Lab (AID 2284021);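 also: curves fitted for decreases only so hits reduce electrodes per burst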
Method in brief: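 Readout: % change in mean electrodes active per network burst, post- vs pre-treatment, each well. Spikes detected at 8x rms noise after 300-5000 Hz band-pass; rat cortical cultures, DIV 13/15, compounds 0.03-40 uM, DMSO baseline.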

[18] = CCTE_Shafer_MEA_acute_network_burst_percentage: CCTE's Neural Acute Assay for Percentage of Network Bursts, Shafer Lab (AID 2284022);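 also: curves fitted for loss so actives lower network burst percentage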
Method in brief: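 Rat cortical cultures, DIV 13/15; 20 min equilibration, 40 min baseline, compound 0.03-40 uM, 40 min recording, 37 C. Spikes: 300-5000 Hz band-pass, threshold 8x rms noise. Readout: % change in network-burst spike fraction; loss direction vs DMSO.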

[19] = ATG_Oct_MLP_CIS: Attagene CIS-FACTORIAL HepG2 Assay for human Octamer-Binding Transcription Factor (Oct) (AID 2282993); details: HepG2 Attagene cis-factorial Oct reporter, mRNA; actives raise or lower the signal
Method in brief: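 Transfected HepG2 cells, 24 h treatment. Reporter mRNA quantified by RT-PCR–capillary electrophoresis; bidirectional fitting against DMSO.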

[20] = biological target: mouse Estrogen Receptor alpha (Era), Esr1 (gene 13982) (UniProt P19785); test: NVS_NR_mERa: NovaScreen (NVS) Nuclear Receptor Binding Assay for mouse Estrogen Receptor alpha (Era) (AID 2283378; active = hit-call score of the fitted dose curve at least 0.9, where 1 is the maximum;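 also: hit means loss of bound radioligand signal relative to DMSO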)
Method in brief: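 Filter scintillation counts of bound radioligand, measured 18 h post-dose, gave the readout; decreased signal relative to DMSO controls indicated displacement from mouse Era. Primary screen ran in duplicate at 25 uM; active chemicals were retested across concentrations.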

Measured: AC50

Sequence of Retinoic acid receptor RXR-alpha (Homo sapiens) (P19793 whole entry, looked up, the tested form may be a part): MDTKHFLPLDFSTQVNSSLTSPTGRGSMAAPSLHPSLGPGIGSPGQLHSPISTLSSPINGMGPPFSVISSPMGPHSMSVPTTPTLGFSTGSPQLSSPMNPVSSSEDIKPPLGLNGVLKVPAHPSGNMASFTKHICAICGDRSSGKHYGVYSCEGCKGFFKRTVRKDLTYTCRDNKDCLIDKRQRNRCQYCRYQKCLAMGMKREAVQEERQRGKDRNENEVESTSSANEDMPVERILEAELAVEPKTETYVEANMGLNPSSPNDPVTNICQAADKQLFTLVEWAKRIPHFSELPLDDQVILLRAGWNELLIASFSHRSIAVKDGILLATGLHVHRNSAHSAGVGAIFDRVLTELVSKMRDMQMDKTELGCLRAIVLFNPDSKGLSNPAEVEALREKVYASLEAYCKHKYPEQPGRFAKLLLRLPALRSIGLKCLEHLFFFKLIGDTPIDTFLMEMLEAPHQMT
Sequence of Oxysterols receptor LXR-alpha (Homo sapiens) (Q13133 whole entry, looked up, the tested form may be a part): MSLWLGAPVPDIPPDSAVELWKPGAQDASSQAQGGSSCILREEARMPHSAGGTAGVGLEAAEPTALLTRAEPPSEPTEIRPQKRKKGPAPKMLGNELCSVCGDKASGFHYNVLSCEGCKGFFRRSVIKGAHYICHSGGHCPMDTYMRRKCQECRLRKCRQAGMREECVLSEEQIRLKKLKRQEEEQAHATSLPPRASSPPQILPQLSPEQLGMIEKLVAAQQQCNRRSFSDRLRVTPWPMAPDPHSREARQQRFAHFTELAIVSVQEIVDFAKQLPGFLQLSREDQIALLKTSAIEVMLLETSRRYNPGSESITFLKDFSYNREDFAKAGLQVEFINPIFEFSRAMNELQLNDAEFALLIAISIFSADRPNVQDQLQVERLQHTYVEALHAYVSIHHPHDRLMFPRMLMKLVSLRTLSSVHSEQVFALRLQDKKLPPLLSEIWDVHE
Sequence of Glucocorticoid receptor (Homo sapiens) (P04150 whole entry, looked up, the tested form may be a part): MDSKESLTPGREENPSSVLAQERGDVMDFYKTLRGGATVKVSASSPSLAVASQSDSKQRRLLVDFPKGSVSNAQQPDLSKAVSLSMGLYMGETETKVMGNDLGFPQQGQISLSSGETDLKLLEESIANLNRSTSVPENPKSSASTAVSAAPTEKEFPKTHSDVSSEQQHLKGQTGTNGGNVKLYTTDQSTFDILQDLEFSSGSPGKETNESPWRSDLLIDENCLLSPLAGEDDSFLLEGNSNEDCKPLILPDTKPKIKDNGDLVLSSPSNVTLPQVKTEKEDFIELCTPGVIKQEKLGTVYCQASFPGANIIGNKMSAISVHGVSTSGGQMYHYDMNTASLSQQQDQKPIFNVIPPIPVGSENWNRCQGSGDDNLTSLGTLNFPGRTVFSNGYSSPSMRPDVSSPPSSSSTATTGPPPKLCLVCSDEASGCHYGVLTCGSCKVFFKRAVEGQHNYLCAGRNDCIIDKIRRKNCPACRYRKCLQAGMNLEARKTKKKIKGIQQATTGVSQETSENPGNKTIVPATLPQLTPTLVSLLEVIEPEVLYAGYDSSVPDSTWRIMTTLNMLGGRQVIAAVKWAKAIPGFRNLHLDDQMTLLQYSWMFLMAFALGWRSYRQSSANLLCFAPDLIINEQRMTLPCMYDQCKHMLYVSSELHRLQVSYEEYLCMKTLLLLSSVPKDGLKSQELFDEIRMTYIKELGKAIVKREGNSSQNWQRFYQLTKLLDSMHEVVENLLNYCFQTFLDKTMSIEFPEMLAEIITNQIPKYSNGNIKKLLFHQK
Sequence of mouse Estrogen Receptor alpha (Era), Esr1 (gene 13982) (P19785 whole entry, looked up): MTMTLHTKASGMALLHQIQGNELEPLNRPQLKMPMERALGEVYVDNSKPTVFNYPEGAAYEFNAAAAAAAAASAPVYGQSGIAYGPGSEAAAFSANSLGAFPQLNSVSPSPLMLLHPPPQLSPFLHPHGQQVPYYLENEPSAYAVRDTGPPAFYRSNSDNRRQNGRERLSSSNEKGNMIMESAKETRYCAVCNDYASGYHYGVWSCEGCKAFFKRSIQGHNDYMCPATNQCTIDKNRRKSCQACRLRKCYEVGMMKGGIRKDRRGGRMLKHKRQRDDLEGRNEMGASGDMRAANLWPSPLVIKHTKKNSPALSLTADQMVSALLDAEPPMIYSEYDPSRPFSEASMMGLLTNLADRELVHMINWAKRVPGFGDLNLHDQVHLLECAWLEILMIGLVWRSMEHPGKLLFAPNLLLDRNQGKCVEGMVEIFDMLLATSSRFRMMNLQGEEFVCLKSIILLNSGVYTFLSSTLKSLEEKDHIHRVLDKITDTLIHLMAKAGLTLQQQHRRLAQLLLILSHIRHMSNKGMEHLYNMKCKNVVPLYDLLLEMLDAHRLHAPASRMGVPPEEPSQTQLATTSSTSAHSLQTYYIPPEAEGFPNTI
Sequence of Bile acid receptor (Homo sapiens) (Q96RI1 whole entry, looked up, the tested form may be a part): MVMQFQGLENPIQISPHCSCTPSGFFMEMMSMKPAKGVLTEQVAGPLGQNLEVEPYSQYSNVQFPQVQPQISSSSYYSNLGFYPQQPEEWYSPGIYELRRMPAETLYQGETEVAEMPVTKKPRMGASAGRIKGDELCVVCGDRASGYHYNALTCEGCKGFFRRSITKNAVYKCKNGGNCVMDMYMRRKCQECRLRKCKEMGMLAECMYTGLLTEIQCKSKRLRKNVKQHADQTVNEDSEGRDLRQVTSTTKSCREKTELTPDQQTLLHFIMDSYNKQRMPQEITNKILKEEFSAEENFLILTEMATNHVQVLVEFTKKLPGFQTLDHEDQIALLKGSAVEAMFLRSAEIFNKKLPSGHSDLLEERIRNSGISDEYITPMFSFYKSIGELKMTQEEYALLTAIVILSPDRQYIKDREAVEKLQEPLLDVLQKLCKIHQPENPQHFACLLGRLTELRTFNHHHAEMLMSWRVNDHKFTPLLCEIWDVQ

Sc1nc2ccccc2s1
inactive: [1] | [2] | [3] | [4]

CNC(=C[N+](=O)[O-])NCCSCc1csc(CN(C)C)n1
inactive: [5] | [6] | [3]

Oc1cccc2ccccc12
inactive: [5] | [1] | [7] | [4]

O=[N+]([O-])c1cc(S(=O)(=O)Nc2ccccc2)ccc1Nc1ccccc1
active: [8] 2.98 µM | [9] 2.98 µM | [13] 25.1 µM | [14] 15 µM | [15] 1.26 µM | [16] 1.22 µM
inactive: [10] | [11] | [12] | [17] | [18]

CC/C=C\CCO
inactive: [1] | [2] | [4]

Cc1c(C(N)=O)cc([N+](=O)[O-])cc1[N+](=O)[O-]
active: [8] 0.003 µM | [9] 0.0032 µM
inactive: [10] | [11] | [12] | [13] | [14] | [15] | [16] | [17] | [18]

OCCOCCOCCOCCOCCO
inactive: [5] | [1] | [6] | [19]

COc1ccccc1Oc1c(NS(=O)(=O)c2ccc(C(C)(C)C)cc2)nc(-c2ncccn2)nc1OCCO
active: [12] 5.33 µM
inactive: [8] | [9] | [10] | [11] | [13] | [14] | [15] | [16] | [17] | [18]

CC(=O)Nc1c(I)c(NC(C)=O)c(I)c(C(=O)O)c1I
inactive: [2]

CCc1cc(C(N)=S)ccn1
inactive: [5] | [1] | [3] | [19]

CC1=CCCC(C)(C)C12CCC(C)O2 (stereo not drawn)
inactive: [5] | [6] | [7] | [3] | [4]

C1CN(CCOCCN2CCOCC2)CCO1
inactive: [8] | [9] | [10] | [11] | [12] | [13] | [14] | [15] | [16] | [17] | [18]

CCCCCCCCCCCCSC#N
active: [20] 6.16 µM

Oc1ccc(Cl)cc1C1CCCC1
inactive: [3]
active: [7] 18.5 µM | [19] 47.9 µM | [4] 17.6 µM

CC(C)C1OCCN1CCOC(=O)NCCCCCCNC(=O)OCCN1CCOC1C(C)C (stereo not drawn)
inactive: [10] | [11] | [12] | [13] | [14] | [15] | [16] | [17] | [18]
active: [8] 0.0163 µM | [9] 0.0163 µM

O=C(CC(C(=O)OC1CCCCC1)S(=O)(=O)O)OC1CCCCC1 (stereo not drawn)
inactive: [5] | [6] | [7] | [3]

c1ccc2c(c1)Oc1ccccc1S2
inactive: [5] | [1] | [2] | [19] | [4]

CC(C)CC(=O)CC(C)CC(C)C (stereo not drawn)
inactive: [6] | [7] | [19] | [4]

O=C(Oc1ccccc1)c1ccccc1
inactive: [19]

Nc1nc(N)c2nc(-c3ccccc3)c(N)nc2n1
inactive: [20]

CC(C)(C)C(=O)C(=O)O
inactive: [20]

c1ccc(CNc2ncnc3nc[nH]c23)cc1
inactive: [5] | [1] | [2] | [7] | [3] | [19] | [4]

CCCCCCCCCCCCCCCCCC[N+](C)(C)C
active: [1] 6.1 µM | [6] 15.4 µM | [2] 11.8 µM | [7] 15.9 µM | [19] 6.14 µM
inactive: [5] | [3] | [4]

COc1cc(CNC(=O)CCCC/C=C/C(C)C)ccc1O
active: [13] 4.25 µM | [14] 8.5 µM
inactive: [8] | [9] | [10] | [11] | [12] | [15] | [16] | [17] | [18]

COc1ccc2ccccc2c1
inactive: [6] | [2] | [7] | [3] | [19]

NC(N)=Nc1nc(CSCCC(N)=NS(N)(=O)=O)cs1
not listed: [3] | [4] | [5] | [20]
inactive: all other assays above

CC(=O)CC(=O)OC(C)(C)C
inactive: [20]

CCO[Si](CCCN)(OCC)OCC
inactive: [5] | [1] | [6] | [2] | [7] | [3] | [4]

CCC[Si](OC(C)=O)(OC(C)=O)OC(C)=O
inactive: [11] | [12] | [13] | [14] | [15] | [16] | [17] | [18]
active: [8] 0.0721 µM | [9] 0.0721 µM | [10] 0.0554 µM

COC(=O)CCCC(=O)O
inactive: [20]

Cc1oc(C)c(C(=O)Nc2ccccc2)c1C
inactive: [20]

Cc1cccc(NC(=S)N(C)C)c1
inactive: [20]

COc1ccc(COC=O)cc1
inactive: [20]

CNCCC(Oc1ccc(C(F)(F)F)cc1)c1ccccc1 (stereo not drawn)
active: [8] 0.877 µM | [9] 0.877 µM | [10] 0.693 µM | [13] 7.59 µM | [14] 5.91 µM
inactive: [11] | [12] | [15] | [16] | [17] | [18]

CNC(=O)Nc1ccc(Cl)c(Cl)c1
inactive: [20]

CC(C)CC(=O)C1C(=O)c2ccccc2C1=O
inactive: [20]

CCCCCCCCOCCCN
inactive: [20]
